From PubChem BioAssay AID485317 (Broad Institute, 2010)
Values joined by “and” are separate entries in the source; they are usually repeats but may differ in a detail not shown here. Equal values may be shown once. The whole screen tested about 290,000 compounds, of which about 11,000 (3.8%) were called active. The entries come from a sample that favours actives as a whole. Values without a mark were called inactive.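 The calls were made as follows: active = mean replicate inhibition above about 79%, with every replicate also reaching it (limit read from the data); inconclusive = only one of the two criteria met; inactive = mean below limit and not every replicate reaching it.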

target: FAD-linked sulfhydryl oxidase ALR (Homo sapiens) (UniProt P55789); test: inhibitors of human ALR sulfhydryl oxidase, primary screen, biochemical, H2O2 detection, HRP-luminol luminescence, single point (AID 485317); settings: purified ALR, DTT oxidation, hits give high values, concentration not given here
Sequence (P55789 whole entry, looked up): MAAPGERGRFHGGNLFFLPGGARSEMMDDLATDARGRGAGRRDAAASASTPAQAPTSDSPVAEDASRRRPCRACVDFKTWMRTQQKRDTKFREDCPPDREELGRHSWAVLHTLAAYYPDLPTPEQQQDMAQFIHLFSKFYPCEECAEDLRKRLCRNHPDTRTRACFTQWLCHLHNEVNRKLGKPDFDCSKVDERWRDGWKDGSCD

Row | SMILES | inhibition
1 | COCCNC(=O)CCCN1C(=O)c2ccccc2Sc2ncccc21 | -3.3%
2 | CC(C)(C)c1ccc(OC2=CS(=O)(=O)c3ccccc32)cc1 | 4.58%
3 | COc1ccc([C@H]2CC(=O)C=C(c3ccc(CO)cc3)C2)cc1 | -0.829%
4 | Cc1ccc(N2CC(C(=O)Nc3cc(Cl)ccc3-n3cncn3)CC2=O)cc1 (stereo not drawn) | -10%
5 | Cc1cc(/C=N/n2cnnc2)c(C)n1-c1cccc(C(=O)O)c1 | 2.1%
6 | O=C(CCC(=O)c1cccs1)Nc1nc2ccccc2s1 | -15.5%
7 | CN1CCN(CCC(=O)N/N=C/C=C2\N(C)c3ccccc3C2(C)C)CC1 | 99% (active)
8 | CCn1c(SCC(=O)Nc2ccc(OC)c(OC)c2)nnc1-c1c[nH]c2ccccc12 | -15.3%
9 | Cc1ccccc1C(=O)Nc1ccc(N2CCCCCC2)cc1 | 68.7%
10 | C=CCn1c(P(C)(=O)O)nc2ccccc21 | -17.7% and -5.83%
11 | CCOc1ccc(/C=N/Nc2nncc(-c3ccccc3)n2)cc1OC | -1.74%
12 | CCc1noc(C)c1C(=O)Nc1nc(-c2ccccc2)cs1 | -1.08%
13 | COc1ccc(C(=O)N2CCN(c3ncccn3)CC2)cc1S(=O)(=O)N1CCOCC1 | -2.44%
14 | COc1cc([N+](=O)[O-])ccc1NC(=O)COC(=O)CCOc1ccc(C)cc1 | 24.6%
15 | COc1ccc(C(=O)NNc2cc(C)nc(NNC(=O)c3ccc(OC)cc3)n2)cc1 | 12.7%
16 | Nc1scc(-c2ccncc2)c1Cl | 98.8% (active)
17 | O=C1CSC(c2ccccc2)N1c1nc(-c2ccc(Cl)cc2Cl)cs1 (stereo not drawn) | -3%
18 | COc1cccc(N2CC(NS(=O)(=O)c3ccc(Cl)cc3)CC2=O)c1 (stereo not drawn) | -2.83%
19 | Cn1cncc1C#Cc1c(-c2ccsc2)sc2ccccc12 | 1.87%
20 | COc1ccccc1-c1nn(Cc2ccccc2)cc1C(=O)N1CCN(c2ncccn2)CC1 | 1.87%
21 | CCCCC/C=C/C1=CC(=O)C[C@H](c2ccc(Cl)cc2)C1 | 5.58%
22 | CCCCN(C(=O)CCNC(=O)NC12CC3CC(CC(C3)C1)C2)c1c(N)n(CCCC)c(=O)[nH]c1=O | -9.44%
23 | Cc1ccc(-c2nc(CSCC(=O)NC3CCN(Cc4ccccc4)CC3)c(C)o2)cc1 | 99.5% (active)
24 | COc1ccc(NC(=O)CN2C(=O)CSC2=O)cc1 | 21.6%
25 | COc1ccc(OC)c(Nc2nc(-c3ccc(O)c(O)c3)cs2)c1 | 94.7% (active)
26 | CCN(CC)CCNC(=O)c1ccc(NC(=O)c2cc(-c3ccncc3)nc3ccccc23)cc1 | -5.03%
27 | O=C1Nc2ccccc2C12Nc1ccccc1S2 (stereo not drawn) | 98.7% (active)
28 | CS(=O)(=O)c1ccc(C(=O)OCC(=O)NNC(=O)COc2ccc(Cl)cc2)cc1 | -1.94%
